Bioassay records: PubChem, National Center for Advancing Translational Sciences (NCATS)
DT40 TDP1 CPT – qHTS for Inhibitors of human tyrosyl-DNA phosphodiesterase 1 (TDP1): qHTS in cells in presence of CPT. Potency, µM (series often up to 46.2 µM), without a hit: top-dose activity change, negative = growth inhibition, actives largely listed as inhibitors. chicken DT40 Tdp1-/-;hTDP1 cells + 20 nM CPT, ATP luminescence, 48 h. 420,000 tested, 12% active; also: potency is read from the fitted curve at half-maximal effect; nearly all actives have a fitted effect of over 55% in size
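Chicken DT40 Tdp1-/- cells stably complemented with human TDP1 were seeded at 400 cells/well in medium containing 20 nM camptothecin, exposed to pin-transferred compounds, and grown at 37 °C for at least 48 hr. Viability was read as ATP luminescence.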
HT1080-NT tox – qHTS for induction of synthetic lethality in tumor cells producing 2HG: qHTS for the HT-1080-NT fibrosarcoma cell line; Potency, µM (series often up to 46.1 µM), without a hit: at the highest dose activity, negative = less viability, actives largely listed as cytotoxic; 360,000 tested, 1.6% active; HT-1080-NT fibrosarcoma viability, CellTiter-Glo ATP luminescence, 48 h;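 also: NT is the 2HG producing partner of a matched IDH1 knockdown line; potency is read from the fitted curve at half-maximal effect; 0% = DMSO-treated cells and -100% = media-only wells without cells; nearly all actives have a fitted effect of over 55% in size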
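Viability of the 2HG-overproducing fibrosarcoma line after 48 hours of compound exposure at 37 degrees C was determined by luminescence with CellTiter-Glo, and concentration-effect curves were then fitted and categorized.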
DT40 TDP1 no CPT – qHTS for Inhibitors of human tyrosyl-DNA phosphodiesterase 1 (TDP1): qHTS in cells in absence of CPT; DT40 Tdp1-/- hTDP1 cells, no CPT, ATP luminescence, 48 h; Potency, µM (doses to about 46.2 µM), for the others: at the top dose activity change, negative = growth inhibition, usual class: inhibitors; 420,000 tested, 15% active; AID 686978, 2013; also: potency is read from the fitted curve at half-maximal effect; nearly all actives have a fitted effect of over 55% in size
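No-CPT arm: Tdp1-/-;hTDP1 DT40 cells (400/well) plus compounds, incubated ≥48 hr at 37 °C. Readout CellTiter-Glo luminescence.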
IL1B secr inh – qHTS for Inhibitors of Inflammasome Signaling: IL-1-beta AlphaLISA Primary Screen; AID 743279, 2014; THP-1 LPS/ATP IL-1B secretion, AlphaLISA, 16 h; hits give low values; activity change, % at 57.5 µM; 360,000 tested, 4.7% active; in the data active = activity change below about -50%; inconclusive = mostly about -30% to -49%
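Secreted IL-1B measured by AlphaLISA bead assay after 16 h compound exposure of THP-1 cells; compounds (final up to 57.5 uM) added 1 h before LPS (250 ng/mL) and ATP (1.25 mM) stimulation; lower signal means less secretion.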
uPA surface inh – qHTS for Inhibitors of Cell Surface uPA Generation | cell surface uPA generation assay, qHTS | Potency, µM (doses to about 38.3 µM), for the others: at the highest dose activity change, negative = inhibition, actives largely listed as inhibitors | 330,000 tested, 0.31% active | AID 540303, 2011; active = well fitted inhibition curve with a large enough effect; inconclusive = small, poorly fitted or top-dose-only effect; inactive = no such curve, though single readings can be large or run the other way; tested in mouse RAW 264.7 cells; also: potency is read from the fitted curve at half-maximal effect; nearly all actives have a fitted effect of over 55% in size
HT1080 IDH1KD tx – qHTS for induction of synthetic lethality in tumor cells producing 2HG: qHTS for the HT-1080-IDH1KD cell line. Potency, µM (titrated, usually from 46.1 µM), inactives show at the top dose activity, negative = toxicity, actives largely listed as cytotoxic. HT-1080 IDH1 knockdown viability, ATP luminescence, 48 h. AID 686971, 2013. 360,000 tested, 2% active;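 also: potency is read from the fitted curve at half-maximal effect; 0% = DMSO wells and -100% = cell-free medium wells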
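In this qHTS, HT-1080 cells depleted of IDH1 are exposed for 48 h at 37 °C to compound titrations. Toxicity is scored from CellTiter-Glo luminescence, with DMSO as full viability and medium alone as none.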
* hit, by the source's call; ? = inconclusive; nt = not tested or not shown; [ ] = remark or other dose. Shown are actives, neighbours in structure and some others; about 19% of the full set was active somewhere. Unless noted, calls follow the shape of the dose curve; as a rule, active = well fitted curve in the direction sought with a large enough effect; inconclusive = small, poorly fitted or top-dose-only effect, or another doubt; inactive = no such curve, though single readings can be large; an effect the other way counts as inactive or inconclusive. Unless noted, % is scaled to controls: 0 for no effect and ±100 for the full control effect.

SMILES	DT40 TDP1 CPT	HT1080-NT tox	DT40 TDP1 no CPT	IL1B secr inh	uPA surface inh	HT1080 IDH1KD tx
CC(C)CC(=O)/C(=C/c1ccc(N(C)C)cc1)n1cncn1	-7%	?	1%	3	-4%	11%
CCOc1ccccc1NC(=O)Cn1c(=O)n(CCCC(=O)NCCOC)c(=O)c2cc(OC)c(OC)cc21	5%	nt	-17%	nt	nt	nt
c1ccc(N/N=C(\Cc2nc3ccccc3[nH]2)c2ccccc2)cc1	?	-4%	?	-68*	?	-23%
CCSc1nc2ccccc2n1C(=O)/C=C\c1ccc(OC)c(OC)c1	4.6µM*	-20%	5.2µM*	-97*	-12%	?
COc1ccc(N2Cc3cccc(C(=O)Nc4ccc(C)c(C)c4)c3C2=O)cc1	-19%	nt	-6%	nt	nt	nt
CC(=O)NC(C)(c1ccccc1)c1nc(-c2csc3ccccc23)cs1 (configuration not stated)	21µM*	?	16µM*	-23	nt	-9%
Cc1cn([C@H]2C[C@H](O)[C@@H](/C=C/C(=O)NCCN3CCCCC3)O2)c(=O)[nH]c1=O	14%	5%	16%	26	nt	11%
CC(C)CC(N)c1csc(Nc2ccc(C(=O)NCCO)cc2)n1 (configuration not stated)	?	?	?	23	nt	29%
CCN(CC)CCNC(=O)c1c(O)c2cccc3c2n(c1=O)CCC3	?	-29%	?	6	-15%	?
Cc1ccc(Nc2nc(N)nc(CSC(=S)N3CCN(c4ccccc4)CC3)n2)cc1	-18%	11%	?	-5	5%	1%
C=CCc1cccc(/C=N/NC(=O)CNc2cccc3ccccc23)c1O	4.6µM*	?	5.8µM*	28	-2%	?
COc1cc(-c2nnc(SCC(=O)c3ccc(C)cc3)o2)cc(OC)c1OC	?	-9%	23µM*	-3	8%	?
COc1ccc(/C=C/C(=O)Nc2ccc3nc4c(c(Nc5ccc(OC)c(OC)c5)c3c2)CCCC4)cc1	3.7µM*	nt	4.6µM*	nt	nt	nt
CC(=O)N1CCC(N(C(=O)Nc2ccc(C)c(C)c2)C2CCCC2)CC1	-15%	-2%	-15%	6	7%	-16%
CCCSc1ncc(Cl)c(C(=O)Nc2nc3ccc(C)cc3s2)n1	4%	nt	-25%	nt	nt	nt
CCOC(=O)C1=CCN(S(=O)(=O)c2ccc(C)cc2)C1c1ccc(Cl)c(Cl)c1 (configuration not stated)	?	?	?	0	nt	?
COC(=O)[C@@H]1CCCN1C(=O)c1c(OC)cc(=O)n2c1CCN(Cc1ccc3nsnc3c1)CC2	1%	nt	-15%	nt	nt	nt
COc1ccc(NC(=O)C2CCN(S(=O)(=O)c3cccc4nonc34)CC2)cc1	1%	-17%	-17%	4	-2%	-5%
CCOc1ccc(NC(=O)N(CCN2CCOCC2)Cc2ccc3c(c2)CCCN3CC)cc1	?	2%	-4%	2	7%	0%
COc1ccccc1N1CCN(c2nc(CNC(=O)c3sc(C)nc3C)nc3ccccc23)CC1	6.5µM*	nt	5.2µM*	nt	nt	nt
Cc1ccc(Cn2c(SCc3ccc(C(=O)NCCc4ccccc4)cc3)nc3ccncc32)cc1	15µM*	nt	12µM*	nt	nt	nt
Cc1ccc(NC(=O)COCC(=O)Nc2ccc(F)cc2)cc1	18µM*	12%	21µM*	50	?	1%
CCOc1ccc(C(=S)NC2CCCCC2)cc1OCC	?	-1%	4.6µM*	-1	4%	-4%
Cc1ccc(S(=O)(=O)/N=C(/Nc2cccc(O)c2)c2ccccc2)cc1	?	-24%	?	-9	0%	-15%
COc1cc(OC)cc(C(=O)NNC(=O)c2ccc3c(c2)OCCO3)c1	4%	-2%	-3%	-3	1%	7%
SMILES	DT40 TDP1 CPT	HT1080-NT tox	DT40 TDP1 no CPT	IL1B secr inh	uPA surface inh	HT1080 IDH1KD tx
CC(O)(c1ccccc1)c1nc(-c2cccc(C(F)(F)F)c2)cs1 (configuration not stated)	?	?	?	-7	nt	?
COc1ccc(S(=O)(=O)NCc2cc(=O)n(C)c(=O)n2C)cc1F	-16%	-1%	4%	-6	6%	1%
O=C(NCc1ccco1)C1CCN(c2nc3ccccc3n2Cc2ccc(F)cc2)CC1	?	-12%	16µM*	?	-11%	-13%
COC(=O)c1cc2oc(C)cc2n1CC(=O)Nc1cc(Cl)ccc1OC	?	nt	-12%	nt	nt	nt
CN(CC(=O)Nc1ccc(S(=O)(=O)N2CCCC2)cc1)Cc1cccc(Cl)c1Cl	16µM*	-16%	?	22	-9%	-21%
O=C(CN1CCN(CC(=O)Nc2ccccc2Cl)CC1)Nc1ccc(F)c(F)c1	?	-5%	23µM*	-22	9%	-2%
COc1ccc(NC(=O)c2cc(C)nc3c2c(C)nn3-c2cccc(Cl)c2C)c(OC)c1	-16%	nt	-25%	nt	nt	nt
Cc1ncc(CO)c(/C=N/NC(=O)c2ccc(O)cc2)c1O	1%	7%	-8%	0	-3%	17%
CC(=O)NC(c1ccccc1)c1nc(-c2cccs2)cs1 (configuration not stated)	-20%	7%	?	-17	nt	-4%
O=C(N/C=N/OCc1ccc(Cl)cc1Cl)NOCc1c(Cl)cccc1Cl	21µM*	16µM*	23µM*	-5	3%	16µM*
Cc1cccc(N(C)C(=O)CN(C)S(=O)(=O)c2ccc3[nH]c4c(c3c2)CCCC4)c1	23µM*	nt	?	nt	nt	nt
O=C(CCl)c1ccc2c(c1)CCN2C(=O)C1CCCCC1	1.3µM*	23µM*	1.6µM*	-103*	-9%	?
C=CCNC(=S)NNC(=O)c1cccn(Cc2ccc(Cl)cc2Cl)c1=O	16µM*	3%	?	14	0%	-21%
CC(C)CCn1c(O)c(N=NC(=O)c2ccco2)c2ccccc21	-19%	16%	?	-7	-1%	7%
CCOc1ccc(Nc2cc(C)nc3c(C)cccc23)cc1	?	?	?	-63*	-5%	?
COc1ccc(F)cc1S(=O)(=O)NCc1cc(=O)n(C)c(=O)n1C	11%	3%	21%	17	-6%	2%
CCOC(=O)c1[nH]c2ccc(Br)cc2c1NC(=O)CCN1CCC(C(=O)OCC)CC1	21µM*	-22%	16µM*	-64*	-6%	-16%
COC(=O)[C@]12CCCCC=C1N(CCc1ccc(OC)c(OC)c1)C(=O)[C@H](CC(=O)N1CCN(C(=O)C3CC3)CC1)C2	-24%	14%	-26%	-21	nt	12%
